# Tests used:
# Assay in all cases: PBM binding z-score (relative to random genomic background probes); higher = stronger binding; sequences stand for … in GC…GCGATTGACAGCGTAGAATGAAGG
# [1] = system: FXR:RXRa (NR concentration 270 nM, RXRa partner concentration 90 nM)
# How it was run: (§1)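 Ligand-free nuclear receptor dimers were applied to custom Agilent 4×180K protein-binding microarrays whose double-stranded probes carried direct-repeat seeds, single-nucleotide variants, half-site ablations and random human genomic background sequences in 34-nt variable regions. Incubation lasted 1 h. Binding z-scores were computed against the random background probes from regression-normalized fluorescence.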
# [2] = system: LXRa:RXRa (NR concentration 270 nM, RXRa partner concentration 90 nM)
# How it was run: as §1
# [3] = system: LXRa homodimer (NR concentration 270 nM)
# How it was run: as §1
# [4] = system: LXRb:RXRa (NR concentration 270 nM, RXRa partner concentration 90 nM)
# How it was run: as §1
# [5] = system: LXRb homodimer (NR concentration 270 nM)
# How it was run: as §1
# [6] = system: PPARa:RXRa (NR concentration 270 nM, RXRa partner concentration 90 nM)
# How it was run: as §1
# [7] = system: PPARg:RXRa (NR concentration 180 nM, RXRa partner concentration 90 nM)
# How it was run: as §1
# [8] = system: PPARg:RXRa 270nM:90nM, anti-RXR (NR concentration 270 nM, RXRa partner concentration 90 nM)
# How it was run: as §1
# [9] = system: PPARg:RXRa 30nM:10nM, anti-RXR (NR concentration 30 nM, RXRa partner concentration 10 nM)
# How it was run: as §1
# [10] = system: PPARg:RXRa 90nM:30nM, anti-RXR (NR concentration 90 nM, RXRa partner concentration 30 nM)
# How it was run: as §1
# [11] = system: PPARg:RXRa DBDmut IVT, anti-RXR (DBD mutation: RXRa K156A/R161A, NR concentration 270 nM, RXRa partner concentration 90 nM)
# How it was run: as §1
# [12] = system: PPARg:RXRa IVT, anti-PPARg (NR concentration 270 nM, RXRa partner concentration 90 nM)
# How it was run: as §1
# [13] = system: PPARg DBDmut:RXRa IVT, anti-PPARg (DBD mutation: PPARg1 K132A/R137A, NR concentration 270 nM, RXRa partner concentration 90 nM)
# How it was run: as §1
# [14] = system: PPARg DBDmut IVT, anti-PPARg (DBD mutation: PPARg1 K132A/R137A, NR concentration 270 nM)
# How it was run: as §1
# [15] = system: PPARg homodimer (NR concentration 180 nM)
# How it was run: as §1
# [16] = system: PXR:RXRa (NR concentration 270 nM, RXRa partner concentration 90 nM)
# How it was run: as §1
# [17] = system: PXR homodimer (NR concentration 270 nM)
# How it was run: as §1
# [18] = system: RARa:RXR (NR concentration 270 nM, RXRa partner concentration 90 nM)
# How it was run: as §1
# [19] = system: RARa homodimer (NR concentration 270 nM)
# How it was run: as §1
# [20] = system: RARb:RXRa (NR concentration 270 nM, RXRa partner concentration 90 nM)
# How it was run: as §1
Sequence,PBM binding z-score [1],PBM binding z-score [2],PBM binding z-score [3],PBM binding z-score [4],PBM binding z-score [5],PBM binding z-score [6],PBM binding z-score [7],PBM binding z-score [8],PBM binding z-score [9],PBM binding z-score [10],PBM binding z-score [11],PBM binding z-score [12],PBM binding z-score [13],PBM binding z-score [14],PBM binding z-score [15],PBM binding z-score [16],PBM binding z-score [17],PBM binding z-score [18],PBM binding z-score [19],PBM binding z-score [20]
CCTACTGGGCCTTTCAGAGGTCATTGATCATATG,2.73,4.97,8.02,3.71,0.477,3.35,0.785,2.22,0.333,1.2,2.39,2.44,-0.307,0.081,2.46,4.68,2.5,4.52,1.01,2.8
CGAACGAGGTCAAGGACAGTGAATCTCCGCACGC,7.55,5.54,0.753,4.4,0.542,5.95,7.29,6.61,3.39,5.65,5.22,5.6,0.997,-0.199,2.14,4.9,0.979,5.15,0.619,5.24
CGTCCAAGGTCATAGGAGGTCAGTGGAGACAGAT,7.92,7.55,5.5,6.44,1.44,5.76,5.84,5.73,2.93,4.69,3.31,4.65,1.06,-0.0581,7.55,6.94,6.61,5.94,4.42,5.39
CGGCCAAGGTCAATGCTAGGTCAGTGAAAGCATT,6.95,5.47,1.75,4.08,0.00864,5.19,4.4,4.78,1.47,3.21,3.06,3.69,-0.404,-1.18,4.15,4.73,0.802,5.67,0.406,5.24
ATACCAAGGTGATAGTGAGGTCGTTGATACTAAC,1.53,1.39,0.943,1.4,0.0823,1.81,0.759,0.98,0.458,0.738,0.454,1.64,0.276,0.701,1.01,3.17,1.94,2.23,0.553,1.51
GCTTACGGGTCAAGGGTTATAGCATGAATAGAAT,7,4.33,-0.0628,4.68,0.59,6.34,9.43,7.41,6.16,8.05,3.76,5.31,1.91,1.82,3.12,4.69,0.12,7.06,0.958,4.27
CCGAGTAGGTTATGGGGCATTCAGGCAACGGTGA,0.255,0.351,-0.0528,0.508,-0.322,2.11,3.48,4.31,2.03,3.91,3.19,3.21,-0.378,0.039,0.874,-0.0382,0.0489,0.571,0.139,0.99
ACTATTAGTTGAGACCAGGGCAACCGATAGGTTG,0.433,-0.242,-0.0882,-0.177,0.0937,0.067,0.508,0.263,0.00186,-0.189,0.0901,0.557,0.284,0.911,-0.00507,0.204,0.236,0.191,0.419,0.628
ATCACTAGGTAACAAGTTCAGTGAAAGAGAGGAC,0.674,0.942,0.705,0.664,0.576,1.94,3.04,3.04,1.14,2.5,5,4.3,1.27,0.914,1.31,1.95,2.35,0.935,1.41,1.8
TATCGGAGGACACGAAAGGTCAGAGCTCGACATC,3.35,4.54,4.27,3.43,0.855,3.93,2.18,2.81,1.03,2.13,0.425,2.37,0.89,0.344,2.86,4.25,0.981,4.73,1.49,4.37
CTAACTAGGTCATCCAGGACAGTGAATACATTGA,4.13,3.08,1.1,2.34,0.444,5.16,8.66,7.07,4.48,7.08,8.55,8.68,3.4,1.83,2.45,2.07,1.37,2.83,0.768,3.88
ATAACGAGGGCAATGAGTTGATAGCACGGGTGGC,0.269,0.688,-0.402,0.00885,0.11,1.23,1.8,1.31,0.221,0.999,3.37,2.77,1.02,0.667,0.411,2,5.03,0.222,-0.438,2.02
TCTCGGAGGACGCGAAAGGTCAGAGCTCGACATC,2.41,3.21,1.27,2.37,-0.501,3.2,1.67,3.46,2.47,3.21,0.887,0.996,1.57,0.428,2.2,3.7,0.0066,4.09,0.692,3.89
TCTGCCAGGTCAACGATGGTCAGCTAATCTGCTA,4.25,3.33,0.136,2.23,0.15,3.46,2.13,2.8,1.53,2.04,2.07,2.98,0.16,0.24,1.11,2.56,-0.453,2.89,-0.675,4.02
CCGAGTAAGTTATGGGGCATTCAGGCAACGGTGA,-0.323,-0.322,-0.465,-0.146,-0.649,-0.0291,0.19,0.385,-0.496,0.0497,0.876,0.12,0.0533,-0.856,0.399,-0.507,-0.558,-0.445,-0.0178,-0.111
TTACCAAGGTGAAGGTAGTTGATCCCTCTGTAGA,0.475,0.286,-0.482,0.307,-0.931,1.44,0.324,1.29,0.219,0.784,2.05,2.3,-0.207,-0.0185,0.00789,0.456,-0.74,0.351,-0.156,1.35
CCTAACGGGTCACTGACAGGTTATAGCATTTGGA,4.16,3.46,0.268,2.65,-0.0444,4.42,3.07,3.01,0.84,1.88,2.22,2.71,-0.265,-0.262,2.61,3.02,0.336,4.05,1.31,3.48
TCTCGGAAGACACGAAAGGTCAGAGCTCGACATC,2.36,3.38,1.85,3.1,0.242,3.61,0.772,2.46,3.29,2.35,2,1.27,0.544,-0.207,3.09,3.58,0.388,4.27,1.14,3.73

# Reference: the supplement of paper PMC6555819
